Y pestis TopoI – inhibitors of Yersinia pestis topoisomerase I; Y. pestis Topo-I cleavage product accumulation, plate reader; AID 504884; activity, % at 10 µM; 0.064% of 360,000 active; in the data active means activity above about 50%, passing the limit was not always enough
PrPC surface inh – reduces human prion protein on the cell surface. inhibition, % at 13.8 µM. P04156. cell surface PrPC, TR-FRET read-out. 0.43% of 370,000 active; in the data active means inhibition above about 24%; further: 0% = median of the test wells and 100% = reference compound wells
BJeLR viability – BJeLR cell viability loss. BJeLR (HRASV12) viability, CellTiter-Glo ATP luminescence, 48 h. inhibition, % (no concentration beside the values). 0.17% of 300,000 active; in the data active means inhibition above about 50%
PfHsp40 yeast – restores yeast growth despite PfHsp40 toxicity; S. cerevisiae expressing PfHsp40, growth rescue, ATP luminescence; growth rescue, % at 12.5 µM; 0.68% of 340,000 active; in the data active means growth rescue above about 28%, passing the limit was not always enough;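 further: yeast W303a lacking pdr1 and pdr3 grown in galactose medium; growth measured after three days at 30 °C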
PrP UTR inh – inhibition of PrP 5' UTR reporter expression; cell-based PrP 5' UTR mRNA reporter, plate reader; inhibition, % (no concentration beside the values); 0.35% of 340,000 active; AID 488862; in the data active means inhibition above about 52%; further: 0 = median of the neutral control wells
CCHF vOTU inh – CCHFV vOTU protease inhibition | Pep-AMC fluorescence | inhibition, % at 11.5 µM | 0.55% of 370,000 active; in the data active means inhibition above about 30%; further: 0% = vehicle wells with enzyme and 100% = no enzyme wells
PrPC confirm – cell surface PrPC inhibition, TR-FRET confirmation. 65% of 1,500 active. shares compounds with PrPC surface inh. inhibition, % at 13.8 µM. cell surface PrPC level; in the data active means inhibition above about 25%
LD9 cytotox – kills or reduces viability of LD9 cells in PrPc counter-screen. LD9 cells cytotoxicity, luminescence viability. inhibition, % at 13.8 µM. shares compounds with PrPC surface inh. 29% of 1,500 active; in the data active means inhibition above about 9.5%
An asterisk follows results filed as active; ? = inconclusive; nt = no result shown. Shown are actives, neighbours in structure and some others; about 2% of the full set was active somewhere.

SMILES	Y pestis TopoI	PrPC surface inh	BJeLR viability	PfHsp40 yeast	PrP UTR inh	CCHF vOTU inh	PrPC confirm	LD9 cytotox
O=C(CSc1cccc2cccc(Cl)c12)NC1=NCCS1	0.7	28.6*	9.1	-0.2	-21.3	1.5	44.6*	-3.8
CN(C(=O)CSc1cc(C(=O)c2nccn2C)c2ccccc2n1)c1ccccc1	5.3	88.5*	2.0	1.8	1.5	24.1	73.9*	8.0
COc1cc(OC)cc(C(=O)N[C@H](C(=O)Nc2nc(-c3cc(OC)ccc3OC)cs2)C(C)C)c1	7.5	25.7*	0.1	0.2	-17.5	10.1	30.1*	-8.3
COC(=O)C(C[N+](=O)[O-])C1=C(O)CC(C)(C)CC1=O (stereo not given)	nt	-3.4	nt	nt	nt	3.7	nt	nt
CCSc1ncc(/C=N/Nc2ccc([N+](=O)[O-])cc2)n1C	-23.6	6.9	0.0	0.0	-74.2	3.2	nt	nt
COc1ccc2c(c1)C(=O)N1[C@H]3c4cc(C)ccc4OC[C@@H]3[C@H](c3ccccc3)[C@]1(C)C(=O)N2	16.5	33.7*	nt	2.7	-15.1	0.0	23.4	-5.8
C#CCNC(=O)C[C@H]1C[C@@]2(C(=O)OC)C(=C[C@H](C(C)C)O[C@@H]2C2CC2)N(Cc2ccccc2)C1=O	nt	7.1	nt	nt	nt	-1.1	nt	nt
CCN(CC(=O)Nc1ccc(NC(C)=O)cc1)C(=O)c1ccc(N2CCC(C)CC2)c([N+](=O)[O-])c1	14.0	-13.6	nt	0.0	-8.9	5.1	nt	nt
CC1=C/C(=C(/c2ccc(O)c(C)c2)c2ccccc2S(=O)(=O)O)C=CC1=O	3.9	-32.4	nt	0.6	-12.1	10.5	nt	nt
COC(=O)c1ccc2c(=O)n(CCCCCC(=O)NC3CCCCC3)c(=O)[nH]c2c1	nt	3.2	nt	nt	nt	-11.8	nt	nt
O=C1c2cccc(O)c2C(=O)c2c(O)cc(CO)cc21	nt	nt	-8.1	nt	nt	nt	nt	nt
CC(=O)Nc1sc2c(c1-c1nc3ccccc3s1)CCCNC2	nt	-14.2	nt	nt	nt	nt	nt	nt
COC(=O)c1cc2c(c3c4cc(C)ccc4n(S(=O)(=O)c4ccc(C)cc4)c13)C(=O)N(Cc1ccc(C(F)(F)F)cc1)C2	nt	5.7	nt	nt	nt	14.2	nt	nt
COc1cc(CNC2CCCC2)c(Br)cc1OC1CCCC1	6.0	-1.8	4.1	-0.4	-16.7	4.3	nt	nt
NC(Cc1ccc(F)cc1)c1csc(Nc2ncccn2)n1 (stereo not given)	-3.1	59.4*	nt	nt	nt	3.2	55.5*	22.8*
CCN1CCN(C(=O)C2CCN(C(=O)Nc3ccccc3)CC2)CC1	-2.6	-2.7	nt	-0.6	-6.7	-7.9	nt	nt
CCc1nonc1NC(=O)c1oc2ccccc2c1C	-2.5	7.7	2.0	-1.3	-54.3	-10.8	nt	nt
Cc1nc(N2CCN(Cc3ccc4c(c3)OCO4)CC2)c2oc3ccccc3c2n1	24.4	47.5*	nt	0.3	-10.4	-21.9	10.9	15.1*
CN1/C(=C\C=Nc2ccccc2)C(C)(C)c2ccccc21	-13.1	18.4	-10.0	-0.9	-3.9	6.9	nt	nt
COC(=O)c1cc(C)sc1NC(=O)C1CC=CCC1C(=O)O (stereo not given)	-8.0	34.7*	-7.1	0.3	nt	5.3	43.9*	-2.9
CCN(CC)C(=O)CSc1nc(N)c(C#N)c(-c2cccs2)c1C#N	-2.8	62.7*	-2.1	1.1	-0.8	-13.7	-0.3	-3.4
COC(=O)CN1CCN(C(=O)c2csc3ccccc23)CC1	nt	-4.3	nt	nt	nt	-6.9	nt	nt
COC(=O)[C@]12CCCCC=C1N(Cc1ccco1)C(=O)[C@H](CC(=O)N1CCN(C(=O)c3ccco3)CC1)C2	nt	-2.0	nt	nt	nt	2.1	nt	nt
NC(c1csc(Nc2ccc(C(=O)c3ccccc3)cc2)n1)C1CCCCC1 (stereo not given)	-9.2	38.4*	nt	nt	nt	27.8	41.1*	3.5
COc1ccc2[nH]c(=O)c(CN(CCO)S(=O)(=O)c3c(C)ccc4nsnc34)cc2c1	-0.3	-24.0	-1.9	-1.9	-9.0	7.4	nt	nt
SMILES	Y pestis TopoI	PrPC surface inh	BJeLR viability	PfHsp40 yeast	PrP UTR inh	CCHF vOTU inh	PrPC confirm	LD9 cytotox
CSc1sc(-c2ccnc(SCC(=O)C(C)(C)C)n2)c2c1C(=O)CC(C)(C)C2	3.2	32.2*	-5.5	-1.3	-15.4	-0.2	47.8*	-0.6
CCCC(=O)NC(c1ccc(C)cc1)c1ccc2cccnc2c1O (stereo not given)	-8.8	nt	21.9	?	30.1	nt	nt	nt
CCOC(=O)c1cc2c(ccn2C)n1Cc1ccccc1Cl	0.9	-0.4	25.1	-2.1	-2.9	1.9	nt	nt
CO[C@H]([C@H](C)/C=C/N(C)C=O)[C@@H](C)C(=O)CC[C@H](C)[C@H](O)[C@H](C)[C@H]1OC(=O)/C=C/C(C)=C/C[C@H](O)C[C@@H]2C=CC[C@@H](C[C@H](OC)[C@@]3(CO3)[C@@H](OC)C[C@@H](OC)[C@@H]1C)O2	nt	41.3*	nt	nt	nt	nt	36.8*	39.0*
O=C(COC(=O)CSc1cccc2cccc(Cl)c12)Nc1ncc(C(F)(F)F)cc1Cl	18.0	31.3*	-1.0	0.3	-15.5	1.4	39.0*	1.2
CCCCc1c(Cc2cccc(F)c2)ncn1CCc1ccccc1OC	nt	26.8*	nt	nt	nt	20.9	19.0	16.9*
Cc1sc2ncnc(SCC(=O)NC(=O)c3cccn3C)c2c1C	-1.8	31.0*	-0.5	8.9	-2.2	-7.1	76.5*	-4.5
Cc1[nH]nc2c1C(c1ccc(F)cc1)N(Cc1ccccc1)C2=O (stereo not given)	nt	-3.0	nt	nt	nt	-2.6	nt	nt
Cc1cc(NS(=O)(=O)c2ccc(NC(=O)CSc3nnc(-c4ccncc4)n3Cc3ccco3)cc2)nc(C)n1	nt	-6.7	nt	nt	nt	3.1	nt	nt
COCCN1Cc2cc(C(=O)OC)c3c(c2C1=O)c1cc(OC)ccc1n3S(C)(=O)=O	nt	0.6	nt	nt	nt	0.8	nt	nt
COc1ccc(Br)cc1C(C[N+](=O)[O-])c1c(N)n(C)c(=O)n(C)c1=O (stereo not given)	-5.6	68.0*	3.9	2.1	-5.5	-2.0	37.7*	33.4*
Cc1ccc(C(=O)Nc2cccc(C(=O)NCc3ccccc3)c2)cc1	7.4	37.0*	-7.7	3.8	1.5	1.0	24.2	5.7
Cc1ccccc1CC(=O)N1CCOCC1	3.4	2.5	9.2	-1.4	-32.5	-13.1	nt	nt
CC(CCN1CCC(C(O)(c2ccccc2)c2ccccc2)CC1)Oc1cccc(Cl)c1 (stereo not given)	nt	-14.8	nt	nt	nt	6.8	nt	nt
Cc1ccc(NCC(=O)c2ccccc2)cc1Cl	-4.4	-6.9	15.2	-0.8	-12.2	-7.3	nt	nt
Cc1cc(OCc2ccccc2)ccc1/C(O)=C1/C(=O)C(=O)N(Cc2cccnc2)C1c1ccncc1 (stereo not given)	0.2	33.5*	-6.2	-1.0	-6.5	-6.5	53.6*	-2.5
Cc1ccc(-c2cc(C(=O)N(C)Cc3cnn(C)c3C)c3cc(Br)ccc3n2)cc1	-1.8	75.2*	-9.7	2.3	-5.2	7.0	90.4*	4.0
Cc1ccc(CN2CCCCC(NC(=O)c3cccc(F)c3)C2=O)cc1 (stereo not given)	nt	8.3	nt	nt	nt	4.0	nt	nt
CCc1nc2ccccc2c(C(=O)OCC(=O)Nc2ccc(S(=O)(=O)N3CCOCC3)cc2)c1C	-8.3	0.6	3.3	1.2	-7.6	2.8	nt	nt
C[C@H](O)[C@@H]1C(=O)N2CCc3c([nH]c4cccc(-c5ccccc5)c34)[C@@H]2C[C@@H]1N(C)C(=O)Nc1ccccc1	nt	-7.3	nt	nt	nt	-23.7	nt	nt
